Assay [1] addresses Homeodomain-interacting protein kinase 3 (Homo sapiens) (UniProt Q9H422). Conditions: at 10 µM.
Assay [2] has as its target T1, Serine/threonine-protein kinase haspin (Homo sapiens) (UniProt Q8TF76).
T1 sequence (whole entry): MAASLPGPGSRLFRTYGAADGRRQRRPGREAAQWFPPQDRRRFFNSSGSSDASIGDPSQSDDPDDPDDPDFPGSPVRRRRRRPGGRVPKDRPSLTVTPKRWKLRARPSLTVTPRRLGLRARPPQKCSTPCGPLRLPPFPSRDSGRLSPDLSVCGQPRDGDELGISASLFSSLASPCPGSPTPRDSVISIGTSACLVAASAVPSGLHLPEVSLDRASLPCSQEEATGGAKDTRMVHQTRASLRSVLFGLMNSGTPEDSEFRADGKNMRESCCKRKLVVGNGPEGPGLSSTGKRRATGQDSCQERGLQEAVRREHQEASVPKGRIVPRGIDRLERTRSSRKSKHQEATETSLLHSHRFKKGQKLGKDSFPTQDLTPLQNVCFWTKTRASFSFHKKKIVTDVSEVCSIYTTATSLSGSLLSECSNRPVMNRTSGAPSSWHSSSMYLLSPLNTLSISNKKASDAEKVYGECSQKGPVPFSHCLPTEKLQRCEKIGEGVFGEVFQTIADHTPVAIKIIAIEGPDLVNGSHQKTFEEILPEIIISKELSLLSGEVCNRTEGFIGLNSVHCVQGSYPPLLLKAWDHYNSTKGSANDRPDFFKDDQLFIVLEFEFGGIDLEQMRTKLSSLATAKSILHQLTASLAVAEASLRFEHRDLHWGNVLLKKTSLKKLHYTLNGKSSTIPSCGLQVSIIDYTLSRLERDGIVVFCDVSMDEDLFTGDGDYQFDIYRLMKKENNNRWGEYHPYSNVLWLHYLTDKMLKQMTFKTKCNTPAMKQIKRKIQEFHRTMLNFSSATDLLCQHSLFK
Conditions: at 1 µM.

Assay [3] has as its target T1, Serine/threonine-protein kinase haspin (Homo sapiens). Conditions: at 10 µM.
The target of assay [4] is Tyrosine-protein kinase HCK (Homo sapiens) (UniProt P08631). Conditions: at 1 µM.
Sequence of Tyrosine-protein kinase HCK (Homo sapiens) (P08631 2-526 limits assumed): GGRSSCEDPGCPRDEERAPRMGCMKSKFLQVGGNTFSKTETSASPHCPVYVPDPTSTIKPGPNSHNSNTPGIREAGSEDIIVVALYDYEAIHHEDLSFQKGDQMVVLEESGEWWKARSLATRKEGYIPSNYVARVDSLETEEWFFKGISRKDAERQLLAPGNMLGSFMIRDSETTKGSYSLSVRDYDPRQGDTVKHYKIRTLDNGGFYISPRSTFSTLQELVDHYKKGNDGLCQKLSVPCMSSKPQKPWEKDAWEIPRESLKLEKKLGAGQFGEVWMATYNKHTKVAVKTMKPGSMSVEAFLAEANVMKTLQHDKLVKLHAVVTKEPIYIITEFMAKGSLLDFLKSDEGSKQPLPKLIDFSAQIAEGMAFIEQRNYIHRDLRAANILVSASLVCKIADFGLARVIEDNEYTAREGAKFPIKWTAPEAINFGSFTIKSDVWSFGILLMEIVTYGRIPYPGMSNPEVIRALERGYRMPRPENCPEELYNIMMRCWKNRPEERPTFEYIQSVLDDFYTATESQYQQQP
Assay [5] has the same target. To be noted: at 10 µM.
The target is the same in assay [6]. To be noted: at 1 µM. The source holds these as a separate data set.
The target is the same in assay [7]. To be noted: at 10 µM. This is another data set of the same source.
Assay [8] addresses Insulin-like growth factor 1 receptor (Homo sapiens) (UniProt P08069). To be noted: at 1 µM.
Assay [9] has the same target. Conditions: at 10 µM.
Assay [10] has as its target T2, Protein kinase C zeta type (Homo sapiens) (UniProt Q05513).
T2 sequence (whole entry): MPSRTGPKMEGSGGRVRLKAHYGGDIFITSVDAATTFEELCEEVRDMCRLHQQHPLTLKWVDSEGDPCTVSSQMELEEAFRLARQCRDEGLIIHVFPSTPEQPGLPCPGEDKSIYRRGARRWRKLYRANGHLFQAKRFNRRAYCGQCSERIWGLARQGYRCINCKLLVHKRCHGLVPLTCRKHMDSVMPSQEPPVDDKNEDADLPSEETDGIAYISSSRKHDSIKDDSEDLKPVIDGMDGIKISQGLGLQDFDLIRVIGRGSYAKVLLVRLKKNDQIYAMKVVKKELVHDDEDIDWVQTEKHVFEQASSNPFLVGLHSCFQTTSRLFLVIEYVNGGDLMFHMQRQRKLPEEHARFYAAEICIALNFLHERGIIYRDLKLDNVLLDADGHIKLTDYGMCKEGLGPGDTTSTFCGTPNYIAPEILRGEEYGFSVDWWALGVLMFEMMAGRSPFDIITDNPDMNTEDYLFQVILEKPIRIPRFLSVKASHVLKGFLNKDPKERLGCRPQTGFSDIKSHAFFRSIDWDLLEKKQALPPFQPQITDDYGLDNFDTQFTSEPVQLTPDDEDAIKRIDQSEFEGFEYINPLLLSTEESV
Conditions: at 10 µM.

Sequence of Homeodomain-interacting protein kinase 3 (Homo sapiens) (Q9H422 whole entry, looked up): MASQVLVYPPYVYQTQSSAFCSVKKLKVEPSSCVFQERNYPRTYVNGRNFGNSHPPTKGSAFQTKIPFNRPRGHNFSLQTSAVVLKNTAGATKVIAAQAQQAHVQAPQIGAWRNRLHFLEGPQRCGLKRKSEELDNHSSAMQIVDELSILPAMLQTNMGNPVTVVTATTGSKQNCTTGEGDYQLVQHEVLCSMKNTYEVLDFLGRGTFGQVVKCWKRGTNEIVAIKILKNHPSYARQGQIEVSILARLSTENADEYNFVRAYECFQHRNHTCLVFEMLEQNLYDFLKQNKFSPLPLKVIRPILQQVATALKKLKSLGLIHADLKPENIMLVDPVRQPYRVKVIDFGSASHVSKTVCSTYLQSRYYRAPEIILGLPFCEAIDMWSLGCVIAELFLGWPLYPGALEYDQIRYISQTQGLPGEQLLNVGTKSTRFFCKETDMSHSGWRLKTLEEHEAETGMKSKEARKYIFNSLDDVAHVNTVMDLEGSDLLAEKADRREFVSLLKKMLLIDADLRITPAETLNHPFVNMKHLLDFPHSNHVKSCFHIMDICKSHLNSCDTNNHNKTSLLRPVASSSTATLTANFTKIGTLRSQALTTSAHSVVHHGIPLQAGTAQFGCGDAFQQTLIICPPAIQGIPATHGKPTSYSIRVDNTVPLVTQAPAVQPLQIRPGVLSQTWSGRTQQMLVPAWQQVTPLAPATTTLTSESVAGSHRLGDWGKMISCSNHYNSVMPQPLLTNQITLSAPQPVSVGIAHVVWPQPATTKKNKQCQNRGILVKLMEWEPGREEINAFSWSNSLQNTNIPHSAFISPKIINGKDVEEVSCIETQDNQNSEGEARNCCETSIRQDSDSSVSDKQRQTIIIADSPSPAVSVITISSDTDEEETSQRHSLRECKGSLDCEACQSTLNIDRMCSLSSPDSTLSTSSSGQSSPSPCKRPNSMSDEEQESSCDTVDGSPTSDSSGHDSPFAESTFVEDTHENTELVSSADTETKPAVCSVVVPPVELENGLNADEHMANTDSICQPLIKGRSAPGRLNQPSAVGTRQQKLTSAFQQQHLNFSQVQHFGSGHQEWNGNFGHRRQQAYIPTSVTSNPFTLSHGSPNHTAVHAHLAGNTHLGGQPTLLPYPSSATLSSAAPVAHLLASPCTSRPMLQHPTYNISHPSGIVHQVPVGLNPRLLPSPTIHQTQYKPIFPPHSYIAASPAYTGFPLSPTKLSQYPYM
Sequence of Insulin-like growth factor 1 receptor (Homo sapiens) (P08069 31-736 limits assumed): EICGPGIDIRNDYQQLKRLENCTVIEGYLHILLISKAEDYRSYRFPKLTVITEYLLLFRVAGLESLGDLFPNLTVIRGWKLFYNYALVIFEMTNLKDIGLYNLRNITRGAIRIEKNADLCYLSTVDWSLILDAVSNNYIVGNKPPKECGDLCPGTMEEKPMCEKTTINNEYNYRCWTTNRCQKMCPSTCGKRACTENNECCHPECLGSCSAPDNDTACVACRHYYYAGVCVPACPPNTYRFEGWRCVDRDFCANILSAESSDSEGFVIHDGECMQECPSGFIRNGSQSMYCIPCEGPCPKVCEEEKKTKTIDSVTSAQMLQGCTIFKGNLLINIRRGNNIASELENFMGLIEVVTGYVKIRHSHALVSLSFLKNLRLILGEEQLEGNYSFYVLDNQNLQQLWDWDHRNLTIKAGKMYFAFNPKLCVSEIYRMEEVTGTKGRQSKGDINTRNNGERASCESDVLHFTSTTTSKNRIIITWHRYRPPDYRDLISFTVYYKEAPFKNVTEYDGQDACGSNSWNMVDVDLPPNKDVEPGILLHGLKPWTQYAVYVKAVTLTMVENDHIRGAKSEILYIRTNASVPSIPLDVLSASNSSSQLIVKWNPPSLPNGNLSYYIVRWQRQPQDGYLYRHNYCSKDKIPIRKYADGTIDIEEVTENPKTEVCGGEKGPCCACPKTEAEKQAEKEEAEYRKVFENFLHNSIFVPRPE
Sequence of Insulin-like growth factor 1 receptor (Homo sapiens) (P08069 741-1367 limits assumed): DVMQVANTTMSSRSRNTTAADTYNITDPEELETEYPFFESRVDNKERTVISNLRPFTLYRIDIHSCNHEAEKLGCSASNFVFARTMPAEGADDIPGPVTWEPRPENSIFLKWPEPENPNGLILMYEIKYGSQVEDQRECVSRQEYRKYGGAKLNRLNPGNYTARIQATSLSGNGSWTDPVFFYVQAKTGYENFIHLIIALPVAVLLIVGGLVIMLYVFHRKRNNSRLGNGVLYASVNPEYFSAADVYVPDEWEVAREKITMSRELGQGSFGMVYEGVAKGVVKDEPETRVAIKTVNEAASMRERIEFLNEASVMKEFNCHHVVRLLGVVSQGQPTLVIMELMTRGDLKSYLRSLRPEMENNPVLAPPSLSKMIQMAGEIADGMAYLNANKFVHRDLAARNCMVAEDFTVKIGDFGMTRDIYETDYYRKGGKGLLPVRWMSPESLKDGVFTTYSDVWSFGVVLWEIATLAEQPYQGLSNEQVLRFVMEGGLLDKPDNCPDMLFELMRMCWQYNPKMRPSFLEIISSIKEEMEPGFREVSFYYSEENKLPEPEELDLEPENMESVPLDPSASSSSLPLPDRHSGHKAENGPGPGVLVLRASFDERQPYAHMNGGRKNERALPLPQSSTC

With `CC(C)c1nn(-c2c(Cl)cccc2Cl)c2nc(Cc3ccc(OCCO)cc3)[nH]c(=O)c12`, the residual activity (as a rule, the signal under treatment as a percentage of the control signal) in assay [1] was 103%; in assay [2] it was 97%; in assay [3] it was 56%; in assay [4], 75%; in assay [5], 56%; in assay [6], 98%. For the same compound, the residual activity in assay [7] was 86%; in assay [8], 135%; in assay [9], 103%; in assay [10], 93%.

For the compound `CCN1/C(=C/C(C)=O)Sc2ccc(OC)cc21`, the residual activity in [1] came to 75%; in assay [2], 17%; in assay [3], 4%; in assay [4], 76%; in assay [5], 71%; in assay [8], 70%.

As for `Oc1cccc(-c2nc(N3CCOCC3)c3oc4ncccc4c3n2)c1`, the residual activity was determined as 59% in assay [1]; 76% in assay [2]; 32% in assay [3]; 68% in [5]; 131% in [8].

For the compound `O=c1cc(N2CCNCC2)oc2c(-c3ccccc3)cccc12`, the residual activity in assay [1] worked out at 99%; in assay [2] it was 83%; in assay [3] it was 38%; in assay [4], 79%; in [5], 66%; in [7] it was 95%. In addition, the residual activity in assay [9] was determined as 149%.

For the compound `O=C(c1cc2cc(O)ccc2[nH]1)c1cc2cc(O)ccc2[nH]1`, the residual activity in assay [1] turned out to be 25%; in [2], 39%; in assay [3], 7%; in assay [4] it was 23%; in assay [5], 5%; in assay [6] it was 8%. In addition, the residual activity in assay [7] was 3%; in assay [8], 65%; in assay [9] it was 63%.

For the compound `CC(C)(C)n1nc(Cc2cccc3ccccc23)c2c(N)ncnc21`, the residual activity in assay [1] is 97%; in [2], 79%; in assay [3], 16%; in [4] it was 32%; in [5], 3%; in assay [6], 43%. Further, the residual activity in assay [8] worked out at 142%; in assay [9], 96%; in [10] it was 116%.

`O=c1cc(N2CCOCC2)oc2c1ccc1ccccc12`: the residual activity in assay [1] turned out to be 21%; in assay [2] it was 74%; in assay [3] it was 26%; in [4], 85%; in assay [5] it was 77%; in assay [6], 101%. Also, the residual activity in assay [7] was determined as 110%; in [10], 91%.

As to `COc1cc2nccc(Oc3ccc(NC(=S)NC(=O)c4ccccc4C)cc3)c2cc1OC`, the residual activity in assay [1] amounted to 101%; in [2], 80%; in [3], 35%; in assay [4], 7%; in assay [5], 1%; in assay [6] it was 11%. The residual activity in assay [7] is 3%; in [8] it was 120%; in [9], 148%.

Consider `COc1ccc2c(c1)c(C1=C(c3c[nH]c4ccccc34)C(=O)NC1=O)cn2CCCN(C)C`, for which the residual activity in assay [1] was found to be 22%; in [2], 98%; in assay [3] it was 56%; in assay [4], 65%; in [5] it was 53%; in [6] it was 98%. Moreover, the residual activity in assay [7] was found to be 72%; in [8], 134%; in assay [9], 104%; in assay [10], 27%.

In the case of `COc1ccc(Cl)cc1NC(=O)Nc1cc(C)nc2ccccc12`, the residual activity in [1] came out at 98%; in assay [4] it was 93%; in assay [5] it was 53%; in assay [6] it was 100%; in assay [7], 98%; in assay [8] it was 147%.

For the compound `NC(=O)Nc1sc(-c2ccc(F)cc2)cc1C(N)=O`, the residual activity in [1] amounted to 90%; in assay [2], 63%; in [3], 51%; in [4] it was 24%; in [5], 6%; in assay [6] it was 37%. Also, the residual activity in assay [7] was 7%; in assay [8], 82%; in assay [9], 32%; in assay [10] it was 100%.

On to `NC(=O)c1cccc(-c2cc(Nc3ccc(OC(F)(F)F)cc3)ncn2)c1`, for which the residual activity was 84% in assay [2] and 65% in assay [3].

Take `O=C(CCCc1ccc(-c2ccccc2F)cc1)Nc1ccc(O)cc1`: the residual activity in assay [1] stood at 98%; in assay [3], 98%; in assay [4], 96%; in assay [5], 62%; in assay [6] it was 106%; in assay [7], 89%. Besides, the figures for the residual activity in [8] and in assay [9] were 104% and 100%, respectively.

`c1ccc(-c2cnc(Nc3ccc(OCCN4CCCC4)cc3)s2)cc1`: the residual activity was determined as 31% in assay [1]; 77% in [2]; 51% in assay [3]; 57% in assay [4]; 24% in [5]; 71% in assay [6]. For the same compound, the residual activity in [7] is 11%; in assay [8], 119%; in [9], 108%; in assay [10], 109%.

For the compound `N#Cc1c(NC(=O)c2cccc3ccccc23)sc2c1CCCC2`, the residual activity was 99% in assay [1]; 82% in [2]; 64% in assay [3]; 63% in assay [4]; 55% in assay [5]; 136% in assay [8]. Besides, the residual activity in assay [9] stood at 128%; in [10], 100%.

As for `O=C1Nc2ccc(Cl)cc2/C1=C/c1cc(Cl)c(O)c(Cl)c1`, the residual activity in [1] stood at 46%; in assay [2] it was 12%; in [3], 1%; in assay [4] it was 61%; in assay [5], 15%; in assay [6], 86%. The residual activity is 53% in assay [7] and 126% in assay [8].

With `O=C1NC(=O)c2c1c1c3ccccc3[nH]c1n1cncc21`, the residual activity in assay [1] is 42%; in assay [2] it was 8%; in assay [3] it was 18%; in assay [4], 54%; in assay [5] it was 39%; in assay [6], 38%. For the same compound, the residual activity was determined as 35% in [7], 9% in [8] and 14% in [9].

Turning to `Nc1ncnc2c1c(-c1ccc(Oc3ccccc3)cc1)cn2C1CCCC1`, the residual activity in assay [1] was 97%; in assay [2], 90%; in [3] it was 44%; in assay [4] it was 2%; in assay [5] it was 1%; in [6], 1%. For the same compound, the residual activity in assay [7] was -2%; in assay [8], 127%; in assay [9], 119%; in [10], 107%.

Regarding `CCCC(=O)Oc1ccc2[nH]c(C(=O)c3cc4ccccc4[nH]3)cc2c1`, the residual activity in assay [1] was found to be 98%; in assay [2], 106%; in [3], 99%; in [4] it was 70%; in assay [5], 36%; in assay [6], 98%. In addition, the residual activity is 94% in assay [7], 143% in [8] and 106% in assay [9].

`O=S(=O)(c1cccc2cnccc12)N1CCCNCC1`: the residual activity is 60% in assay [2] and 8% in [3].

As to `Nc1ncnc2c1cnn2-c1ccccc1`, the residual activity in [1] turned out to be 94%; in assay [3] it was 83%; in [4] it was 83%; in assay [5], 68%; in assay [6] it was 96%; in [7], 85%. Further, the residual activity is 140% in assay [8] and 129% in assay [9].

As to `O=C(O)/C=C/c1cc(Br)c(Br)c(Br)c1Br`, the residual activity turned out to be 54% in [1]; 79% in [2]; 71% in [3]; 59% in assay [4]; 48% in assay [5]; 107% in [6]. Moreover, the residual activity in assay [7] was 106%; in assay [10], 88%.

These data come from ChEMBL document CHEMBL2218924, “A broad activity screen in support of a chemogenomic map for kinase signalling research and drug discovery” (Biochem J, 2013).
